According to PubChem BioAssay (EPA / NIEHS):
“And” between values parts separate entries of the source, which are not always exact repeats. Equal entries are not always repeated. Some compounds were tested as several samples or in several runs, with calls that do not always agree. The source made the active and inactive calls. How the source made its calls: active means hit-call score of the fitted dose curve at least 0.9, where 1 is the maximum; inactive means score below 0.9.

Tests used:
[1] = ATG_CRE_CIS: Attagene CIS-FACTORIAL HepG2 Assay for human cAMP Responsive Element (CRE) binding protein 3 (AID 2282926); settings: HepG2 CRE cis-reporter, Attagene multiplexed mRNA; actives raise or lower the signal
How it was run: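 HepG2 cells transiently transfected with cis-element-driven multiple reporter transcription units; CRE reporter mRNA measured 24 h after dosing by RT-PCR, 6-FAM labelling, HpaI digestion and capillary electrophoresis. Bidirectional fit versus DMSO baseline.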

[2] = biological target: CCAAT/enhancer-binding protein beta (Homo sapiens) (UniProt P17676); test: ATG_C_EBP_CIS: Attagene CIS-FACTORIAL HepG2 Assay for human CCAAT/Enhancer Binding Protein (C/EBP) beta (AID 2282927); settings: HepG2 Attagene cis-factorial transcription factor reporter; actives raise or lower the signal
Chain of CCAAT/enhancer-binding protein beta (Homo sapiens) (P17676 whole entry, looked up): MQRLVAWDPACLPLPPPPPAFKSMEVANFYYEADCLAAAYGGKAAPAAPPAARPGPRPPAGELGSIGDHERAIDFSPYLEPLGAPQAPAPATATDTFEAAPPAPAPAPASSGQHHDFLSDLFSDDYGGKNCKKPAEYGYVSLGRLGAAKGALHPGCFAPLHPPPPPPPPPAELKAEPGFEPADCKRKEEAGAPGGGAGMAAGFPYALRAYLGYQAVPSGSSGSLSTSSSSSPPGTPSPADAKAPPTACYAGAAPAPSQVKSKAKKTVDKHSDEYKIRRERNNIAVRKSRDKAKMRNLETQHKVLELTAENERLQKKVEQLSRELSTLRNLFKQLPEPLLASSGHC
How it was run: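 HepG2 transiently transfected with multiplexed reporter units under cis-regulatory promoters reporting endogenous C/EBPb activity. After 24 h exposure, reporter mRNA assayed by RT-PCR, fluorescent labelling, HpaI digestion and capillary electrophoresis; bidirectional fitting versus DMSO.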

[3] = ATG_CMV_CIS: Attagene CIS-FACTORIAL HepG2 Assay for human CMV (Internal Marker) (AID 2282928); settings: HepG2 CMV promoter reporter, transcription factor profiling; actives raise or lower the signal;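 further: endpoint acts as a background internal control marker rather than a target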
How it was run: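 HepG2 cells transiently transfected with multiple cis-regulated reporter units; 24 h compound exposure. Reporter mRNA quantified by RT-PCR, 6-FAM primer-extension labeling, HpaI digestion and capillary electrophoresis; bidirectional fitting against DMSO baseline.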

[4] = ATG_DR4_LXR_CIS: Attagene CIS-FACTORIAL HepG2 Assay for human Liver X Receptor (LXR), DR4 submotif (AID 2282929); settings: HepG2 Attagene DR4 cis-reporter, mRNA transcription; actives raise or lower the signal
How it was run: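 HepG2 cells were transiently transfected with multiple cis-regulated reporter units and dosed for 24 hours. The DR4 reporter mRNA was quantified by RT-PCR, 6-FAM labelling and capillary electrophoresis. Bidirectional fits used DMSO as baseline.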

[5] = biological target: Aryl hydrocarbon receptor (Homo sapiens) (UniProt P35869); test: ATG_Ahr_CIS: Attagene CIS-FACTORIAL HepG2 Assay for human Aryl Hydrocarbon Receptor (Ahr) (AID 2282930); settings: HepG2 AhR cis-factorial reporter transcription; actives raise or lower the signal
Chain of Aryl hydrocarbon receptor (Homo sapiens) (P35869 whole entry, looked up): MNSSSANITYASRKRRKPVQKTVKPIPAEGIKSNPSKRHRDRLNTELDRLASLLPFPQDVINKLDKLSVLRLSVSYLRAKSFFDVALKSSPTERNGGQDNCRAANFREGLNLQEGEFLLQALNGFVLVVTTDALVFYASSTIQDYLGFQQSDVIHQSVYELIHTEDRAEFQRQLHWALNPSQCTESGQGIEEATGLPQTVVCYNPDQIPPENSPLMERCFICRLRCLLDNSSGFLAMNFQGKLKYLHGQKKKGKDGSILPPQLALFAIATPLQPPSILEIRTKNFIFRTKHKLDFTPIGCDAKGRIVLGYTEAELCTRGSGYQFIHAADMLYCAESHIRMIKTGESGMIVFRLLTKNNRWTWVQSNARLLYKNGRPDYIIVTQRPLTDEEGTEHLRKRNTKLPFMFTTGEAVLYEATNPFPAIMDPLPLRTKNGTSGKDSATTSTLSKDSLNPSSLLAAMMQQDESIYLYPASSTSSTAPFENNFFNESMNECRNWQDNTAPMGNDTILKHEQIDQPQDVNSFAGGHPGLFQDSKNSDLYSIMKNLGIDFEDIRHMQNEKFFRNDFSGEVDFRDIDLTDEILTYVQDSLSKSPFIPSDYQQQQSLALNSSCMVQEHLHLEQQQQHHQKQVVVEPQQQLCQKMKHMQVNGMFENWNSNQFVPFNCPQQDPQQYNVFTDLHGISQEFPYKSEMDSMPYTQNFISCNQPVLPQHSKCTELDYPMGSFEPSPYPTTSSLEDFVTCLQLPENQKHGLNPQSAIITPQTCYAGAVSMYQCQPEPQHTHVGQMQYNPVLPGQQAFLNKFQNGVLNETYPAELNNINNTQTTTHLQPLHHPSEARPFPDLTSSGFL
How it was run: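 HepG2 cells transiently transfected with cis-element-driven multiplexed reporter units; endogenous AhR activity read as reporter mRNA 24 h after dosing, via RT-PCR, 6-FAM labelling, HpaI digestion and capillary electrophoresis. Bidirectional fit relative to DMSO.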

[6] = ATG_AP_1_CIS: Attagene CIS-FACTORIAL HepG2 Assay for human Activator Protein 1 (AP-1) (AID 2282931); settings: HepG2 Attagene cis-factorial AP-1 reporter mRNA; actives raise or lower the signal
How it was run: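 HepG2 cells transiently transfected with cis-element-driven reporter transcription units, dosed for 24 hours. Reporter mRNA measured by RT-PCR, 6-FAM labelling, HpaI digestion and capillary electrophoresis. Bidirectional fitting against DMSO baseline.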

[7] = ATG_AP_2_CIS: Attagene CIS-FACTORIAL HepG2 Assay for human Activator Protein 2 (AP-2) (AID 2282932); settings: HepG2 AP-2 cis-reporter, Attagene transcription factor profiling; actives raise or lower the signal
How it was run: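 Multiplexed mRNA reporter assay in HepG2: cis-regulated units report endogenous factor activity after 24 h treatment. Fluorescence from capillary electrophoresis of RT-PCR products gives the signal, with DMSO as baseline.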

[8] = ATG_BRE_CIS: Attagene CIS-FACTORIAL HepG2 Assay for human Bone Morphogenetic Protein (BMP) Response Element (BRE) (AID 2282933); settings: HepG2 BMP response element reporter, Attagene transcription factor profiling; actives raise or lower the signal
How it was run: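 A HepG2 multiplex reporter system measured inducible reporter mRNA 24 h post-dosing. Detection: RT-PCR, 6-FAM primer extension, HpaI digestion, capillary electrophoresis. Activity fitted bidirectionally relative to DMSO.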

[9] = biological target: Retinoic acid receptor alpha (Homo sapiens) (UniProt P10276); test: ATG_DR5_RAR_CIS: Attagene CIS-FACTORIAL HepG2 Assay for human Retinoic Acid Receptor Alpha (RARE), DR5 submotif (AID 2282934); settings: HepG2 Attagene cis-factorial RARE DR5 reporter, mRNA; actives raise or lower the signal;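 on AC50: reporter responds to endogenous RAR alpha beta and gamma in HepG2 not RARA alone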
Chain of Retinoic acid receptor alpha (Homo sapiens) (P10276 whole entry, looked up): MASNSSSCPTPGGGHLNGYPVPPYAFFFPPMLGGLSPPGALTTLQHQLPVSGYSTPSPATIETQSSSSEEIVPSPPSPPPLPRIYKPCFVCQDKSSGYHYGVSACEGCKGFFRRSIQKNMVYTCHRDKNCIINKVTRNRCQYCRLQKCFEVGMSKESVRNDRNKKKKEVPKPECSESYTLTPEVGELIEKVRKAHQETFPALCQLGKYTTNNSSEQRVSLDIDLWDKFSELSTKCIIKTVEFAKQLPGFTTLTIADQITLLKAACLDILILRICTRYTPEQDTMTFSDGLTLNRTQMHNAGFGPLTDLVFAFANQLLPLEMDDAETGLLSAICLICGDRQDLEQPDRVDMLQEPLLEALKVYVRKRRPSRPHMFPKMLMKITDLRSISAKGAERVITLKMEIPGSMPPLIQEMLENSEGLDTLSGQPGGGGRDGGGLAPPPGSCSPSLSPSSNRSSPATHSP
How it was run: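 HepG2 cells transiently transfected with multiplexed reporter units; DR5 cis-element drives reporter through endogenous transcription factors. After 24 h dosing, reporter mRNA quantified by RT-PCR, fluorescent labeling, HpaI digestion and capillary electrophoresis; bidirectional fitting versus DMSO.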

[10] = biological target: Transcription factor E2F1 (Homo sapiens) (UniProt Q01094); test: ATG_E2F_CIS: Attagene CIS-FACTORIAL HepG2 Assay for human E2F Transcription Factor 1 (AID 2282935); settings: HepG2 Attagene cis-reporter, E2F reporter RNA transcripts; actives raise or lower the signal
Chain of Transcription factor E2F1 (Homo sapiens) (Q01094 whole entry, looked up): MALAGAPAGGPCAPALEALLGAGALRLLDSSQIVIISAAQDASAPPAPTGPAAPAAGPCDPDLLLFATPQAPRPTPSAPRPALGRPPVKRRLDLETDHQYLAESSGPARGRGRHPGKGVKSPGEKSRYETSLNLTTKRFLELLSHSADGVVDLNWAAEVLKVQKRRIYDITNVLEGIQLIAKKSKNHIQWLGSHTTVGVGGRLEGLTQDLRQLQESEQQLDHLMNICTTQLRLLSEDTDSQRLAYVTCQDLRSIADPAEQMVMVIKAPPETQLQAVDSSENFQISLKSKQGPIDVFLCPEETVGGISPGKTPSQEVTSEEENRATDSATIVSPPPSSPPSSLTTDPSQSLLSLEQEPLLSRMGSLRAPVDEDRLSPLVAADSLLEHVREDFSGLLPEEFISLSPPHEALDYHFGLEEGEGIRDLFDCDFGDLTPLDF
How it was run: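 Measures reporter transcript levels via RT-PCR with capillary electrophoresis detection in HepG2 cells harboring cis-regulated reporter units; 24 h post-dose; bidirectional curve fitting with DMSO as baseline.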

[11] = ATG_E_Box_CIS: Attagene CIS-FACTORIAL HepG2 Assay for human Enhancer Box (E-box) (AID 2282936); settings: HepG2 E-box cis-reporter transcription, actives raise or lower the signal
How it was run: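 First, HepG2 cells receive multiple cis-regulated reporter constructs by transient transfection. Next, chemicals are applied for 24 h. Finally, reporter mRNA is quantified via RT-PCR and capillary electrophoresis, with DMSO as baseline.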

[12] = ATG_EGR_CIS: Attagene CIS-FACTORIAL HepG2 Assay for human Early Growth Response 1 (EGR1) (AID 2282938); settings: HepG2 Attagene CIS-FACTORIAL EGR reporter mRNA; actives raise or lower the signal
How it was run: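 HepG2 cells transiently transfected with cis-element-driven multiplexed reporter units, dosed for 24 h. EGR1-element reporter mRNA quantified by RT-PCR, 6-FAM labelling, HpaI digestion and capillary electrophoresis; bidirectional fit versus DMSO.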

[13] = ATG_M_19_CIS: Attagene CIS-FACTORIAL HepG2 Assay for M19 Transcription Factor (Internal Marker) (AID 2282939); settings: HepG2 Attagene CIS-FACTORIAL M19 internal marker reporter; actives raise or lower the signal
How it was run: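 Chemical-treated HepG2 (24 h) with MRTU constructs; reporter transcripts detected by fluorescent RT-PCR fragment analysis on capillary electrophoresis. Internal background marker, DMSO as baseline.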

[14] = ATG_ERE_CIS: Attagene CIS-FACTORIAL HepG2 Assay for Estrogen Response Element (ERE) (AID 2282940); settings: HepG2 ERE cis-reporter, Attagene RNA transcript; actives raise or lower the signal
How it was run: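 Human liver cells (HepG2) bearing transiently transfected, promoter-regulated reporter units were exposed 24 h. Reporter mRNA induction was detected by capillary electrophoresis of labelled RT-PCR products and fitted bidirectionally to DMSO.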

[15] = ATG_Ets_CIS: Attagene CIS-FACTORIAL HepG2 Assay for human Erythroblast Transformation Specific (ETS) (AID 2282941); settings: HepG2 ETS cis-reporter transcription, actives raise or lower the signal
How it was run: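 HepG2 cells transiently transfected with cis-promoter reporter transcription units were dosed for 24 h; reporter mRNA was measured by RT-PCR, 6-FAM primer extension, HpaI digestion and capillary electrophoresis, with bidirectional fitting against DMSO baseline.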

[16] = biological target: Hepatocyte nuclear factor 3-beta (Homo sapiens) (UniProt Q9Y261); test: ATG_FoxA2_CIS: Attagene CIS-FACTORIAL HepG2 Assay for human Forkhead box A2 (FOXA2) (AID 2282942); settings: HepG2 cis-reporter transcription factor activity, 24 h; actives raise or lower the signal
Chain of Hepatocyte nuclear factor 3-beta (Homo sapiens) (Q9Y261 whole entry, looked up): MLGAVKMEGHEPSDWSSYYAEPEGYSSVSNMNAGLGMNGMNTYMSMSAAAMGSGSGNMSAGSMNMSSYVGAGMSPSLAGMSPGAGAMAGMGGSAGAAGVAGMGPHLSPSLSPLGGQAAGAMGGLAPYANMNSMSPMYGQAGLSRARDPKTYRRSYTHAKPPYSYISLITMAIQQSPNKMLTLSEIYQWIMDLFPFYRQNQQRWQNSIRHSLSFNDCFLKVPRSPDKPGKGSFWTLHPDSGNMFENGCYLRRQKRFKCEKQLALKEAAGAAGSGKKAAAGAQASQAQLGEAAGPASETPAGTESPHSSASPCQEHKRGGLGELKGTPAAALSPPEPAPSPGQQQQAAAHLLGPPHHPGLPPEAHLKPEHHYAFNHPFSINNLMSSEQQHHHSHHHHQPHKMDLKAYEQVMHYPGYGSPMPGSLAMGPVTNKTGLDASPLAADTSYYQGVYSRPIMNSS
How it was run: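 HepG2 transiently transfected with a multiplexed cis-promoter reporter library read endogenous FOXA2 activity. After 24 h compound exposure, reporter mRNA was quantified by RT-PCR, HpaI digestion and capillary electrophoresis. Bidirectional fit against DMSO.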

[17] = ATG_FoxO_CIS: Attagene CIS-FACTORIAL HepG2 Assay for human Forkhead box O (FoxO) (AID 2282943); settings: HepG2 Attagene cis-reporter, FoxO element, mRNA; actives raise or lower the signal
How it was run: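 HepG2 cells transiently transfected with cis-element-driven reporter units report endogenous FoxO activity. After 24 h chemical exposure, reporter mRNA quantified by RT-PCR, fluorescent labeling, HpaI digestion and capillary electrophoresis; bidirectional fit versus DMSO.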

[18] = ATG_GATA_CIS: Attagene CIS-FACTORIAL HepG2 Assay for human GATA Binding Protein (AID 2282944); settings: HepG2 GATA cis-element reporter, Attagene multiplex mRNA; actives raise or lower the signal
How it was run: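 Transfected cis-reporter HepG2 cells were treated with chemicals for 24 hours. Total RNA was then converted to cDNA, amplified with reporter-specific primers and analysed by fluorescent capillary electrophoresis, using DMSO-treated wells as baseline.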

[19] = ATG_GLI_CIS: Attagene CIS-FACTORIAL HepG2 Assay for human Zinc Finger Protein GLI1 (AID 2282945); settings: HepG2, Attagene cis-factorial reporter mRNA, GLI element; actives raise or lower the signal
How it was run: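 Transiently transfected HepG2 cells report endogenous transcription factor activity via cis-element-driven reporter units. After 24 h compound exposure, reporter mRNA was measured by RT-PCR with capillary electrophoresis; bidirectional fitting against DMSO baseline.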

[20] = ATG_M_61_CIS: Attagene CIS-FACTORIAL HepG2 Assay for M61 Transcription Factor (Internal Marker) (AID 2282937); settings: HepG2 Attagene CIS-FACTORIAL M61 internal marker reporter; actives raise or lower the signal
How it was run: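 HepG2 cells transiently transfected with multiplexed cis-promoter reporter units reporting endogenous transcription factor activity, measured 24 h after dosing. Reporter mRNA quantified by RT-PCR and capillary electrophoresis; bidirectional fit against DMSO baseline.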

For `ClC1=C(Cl)[C@]2(Cl)[C@@H]3[C@@H](Cl)[C@H]4O[C@H]4[C@@H]3C1(Cl)C2(Cl)Cl`, the outcome [1] was “inactive”, the outcome [2] was “inactive” and the AC50 [3] was 33.7 µM (active). For the same compound, the AC50 [4] was 8.22 µM (active), the outcome [5] was “inactive” and the AC50 [6] was 35.9 µM (active). The outcome [7] was “inactive”, the outcome [8] was “inactive” and the AC50 [9] was 3.4 µM (active). The outcome [10] was “inactive”, the AC50 [11] was 53 µM (active) and the AC50 [12] was 54.9 µM (active). The AC50 [13] was 179 µM (active), the outcome [14] was “inactive” and the outcome [15] was “inactive”. For the same compound, the outcome [16] was “inactive”, the outcome [17] was “inactive” and the AC50 [18] was 162 µM (active). The outcome [19] was “inactive”.

For `C=CC(=O)NCNC(=O)C=C`, the outcome [1] was “inactive”, the outcome [2] was “inactive” and the outcome [3] was “inactive”. The outcome [4] was “inactive”, the outcome [5] was “inactive” and the outcome [6] was “inactive”. The outcome [7] was “inactive”, the outcome [9] was “inactive” and the outcome [10] was “inactive”. For the same compound, the outcome [11] was “inactive”, the outcome [20] was “inactive” and the outcome [12] was “inactive”. For the same compound, the outcome [13] was “inactive”, the outcome [14] was “inactive” and the outcome [15] was “inactive”. The outcome [16] was “inactive”, the outcome [17] was “inactive” and the outcome [18] was “inactive”. For the same compound, the outcome [19] was “inactive”.

For `NS(=O)(=O)C(F)(F)C(F)(F)C(F)(F)C(F)(F)C(F)(F)C(F)(F)C(F)(F)C(F)(F)F`, the AC50 [1] was 44.3 µM (active) and 40.2 µM (active) and 32.2 µM (active), the AC50 [2] was 36.3 µM (active) and 24.3 µM (active) and the outcome [2] was “inactive”. The AC50 [3] was 40.4 µM (active) and 227 µM (active) and 21.6 µM (active), the AC50 [4] was 33.4 µM (active) and 105 µM (active) and the outcome [4] was “inactive”. For the same compound, the outcome [5] was “inactive”, the AC50 [6] was 29.9 µM (active) and 262 µM (active) and 17 µM (active) and the outcome [7] was “inactive”. For the same compound, the AC50 [9] was 40.4 µM (active) and 29.7 µM (active), the outcome [9] was “inactive” and the outcome [10] was “inactive”. The AC50 [11] was 240 µM (active), the outcome [11] was “inactive” and the outcome [20] was “inactive”. For the same compound, the AC50 [12] was 52 µM (active) and 40.8 µM (active), the outcome [12] was “inactive” and the outcome [13] was “inactive”. For the same compound, the AC50 [14] was 14.2 µM (active) and 38.2 µM (active) and 5.74 µM (active), the AC50 [15] was 38.8 µM (active) and the outcome [15] was “inactive”. The AC50 [16] was 258 µM (active), the outcome [16] was “inactive” and the outcome [17] was “inactive”. For the same compound, the outcome [18] was “inactive” and the outcome [19] was “inactive”.

In the case of `Cc1ccccc1CO[C@@H]1C[C@@]2(C(C)C)CC[C@]1(C)O2`, the outcome [1] is reported as “inactive”, the outcome [2] is reported as “inactive” and the outcome [3] is reported as “inactive”. For the same compound, the outcome [4] was “inactive”, the outcome [5] was “inactive” and the outcome [6] was “inactive”. The outcome [7] was “inactive”, the outcome [9] was “inactive” and the outcome [10] was “inactive”. For the same compound, the outcome [11] was “inactive”, the outcome [20] was “inactive” and the outcome [12] was “inactive”. The outcome [13] was “inactive”, the outcome [15] was “inactive” and the outcome [16] was “inactive”. The outcome [17] was “inactive”, the outcome [18] was “inactive” and the outcome [19] was “inactive”.

With `Cc1ccccc1O` the outcome [1] was “inactive”, the outcome [2] was “inactive” and the outcome [3] was “inactive”. The outcome [4] was “inactive”, the outcome [5] was “inactive” and the AC50 [6] was 140 µM (active). The outcome [7] was “inactive”, the outcome [9] was “inactive” and the outcome [10] was “inactive”. The outcome [11] was “inactive”, the outcome [12] was “inactive” and the outcome [13] was “inactive”. For the same compound, the outcome [14] was “inactive”, the outcome [15] was “inactive” and the outcome [16] was “inactive”. For the same compound, the outcome [17] was “inactive”, the outcome [18] was “inactive” and the outcome [19] was “inactive”.
